Data on 87 compounds can be found in PubChem BioAssay AID504462 (Sanford-Burnham Center for Chemical Genomics, 2011).

The campaign covered roughly 340,000 compounds. About 1,700 (0.5%) were called active. Only a selection was taken, and actives are over-represented in it overall. Unmarked numbers belong to inactive results. Cut-off read from the data, not from the text of the source: active = inhibition above about 40%; inactive = the rest.

For this assay, the target named is Cysteine protease ATG4B (Homo sapiens) (UniProt Q9Y4P1). Kind of assay: blockers of ATG4B cysteine protease activity – biochemical, fluorescence, uHTS, primary screen (AID 504462). Conditions: ATG4B cleavage of LC3-PLA2, NBD-HPC fluorescence, 1 h; at 8.33 µM; hits give high values.
Chain of Cysteine protease ATG4B (Homo sapiens) (Q9Y4P1 whole entry, looked up): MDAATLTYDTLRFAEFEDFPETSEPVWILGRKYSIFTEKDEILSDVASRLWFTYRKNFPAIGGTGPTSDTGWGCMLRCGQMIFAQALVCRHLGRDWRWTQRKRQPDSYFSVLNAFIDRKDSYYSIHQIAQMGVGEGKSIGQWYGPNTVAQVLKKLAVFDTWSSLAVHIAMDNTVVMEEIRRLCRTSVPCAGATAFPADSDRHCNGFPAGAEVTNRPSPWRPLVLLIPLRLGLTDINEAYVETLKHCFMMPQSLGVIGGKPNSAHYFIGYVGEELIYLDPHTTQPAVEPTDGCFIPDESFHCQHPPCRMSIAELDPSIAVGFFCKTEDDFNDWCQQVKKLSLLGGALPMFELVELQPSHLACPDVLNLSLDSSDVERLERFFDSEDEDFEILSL
As usually defined, the inhibition is the change of the read-out against control, counted positive when it falls. As to `CCOC(=O)c1c(-c2ccccc2)oc2ccc(OCC(=O)NN)cc12`, the inhibition is -2.49%.
With `O=C(COCc1cc(-c2ccc3c(c2)OCO3)on1)N1CCN(c2cccc(Cl)c2)CC1`, the inhibition was 5.35%.
On to `Cc1ccc(-n2c(SCC(=O)N/N=C/C=C/c3ccccc3[N+](=O)[O-])nc3ccccc3c2=O)cc1`, for which the inhibition is 54.4% (active).
In the case of `O=C(COC(=O)c1ccc2c(c1)OCCO2)NCc1ccccc1Cl` it was 22.8%.
In the case of `FC(F)(F)Oc1ccc(NC(=S)NCc2ccccc2)cc1` it was 40.2% (active); in that of `CN(Cc1ccc(F)cc1Cl)S(=O)(=O)c1cccs1`, 11%.
The figure for `CC(C)(CNC(=O)c1cc(=O)[nH]c2ccccc12)N1CCOCC1` is -6.8%.
In the case of `COc1ccc(C(=O)NC(C)Cn2nc(C)cc2C)cc1OC1CCN(C(C)=O)CC1` (configuration not stated), the inhibition is 3.85%.
With `CC1(OC(=O)C2CCCC2)C(=O)C=C2C=C(c3ccc(C#N)cc3)OC=C2C1=O` (configuration not stated), the inhibition is 45.7% (active).
The figure for `O=c1cc(CO)oc(C(Nc2cccc([N+](=O)[O-])c2)c2ccccn2)c1O` (configuration not stated) is -12.1%; for `CCOc1ccc(CC(=O)NCCS(=O)(=O)N2CCN(c3ccccc3)CC2)cc1` it is -6.99%; for `Oc1c(Cl)cc(Cl)c(Cl)c1Cc1c(O)c(Cl)cc(Cl)c1Cl` it is 87.4% (active).
In the case of `Cc1ccc(CSc2nc(-c3ccccc3)c(C#N)c(=O)[nH]2)cc1`, the inhibition is 49.2% (active).
In the case of `C=CCOC(=O)c1ccccc1C(=O)OCC=C` it was -32.7%; in that of `CCOc1cccc(/C=N/N2C(=O)CSC2=S)c1O`, -2.71%; in that of `COc1ccccc1C1=Nc2cccc3cccc(c23)N1`, 12.2%.
For the compound `Cc1cccc(C(=O)N2CCc3c([nH]c4ccccc34)C2CC(C)C)n1` (configuration not stated), the inhibition is -9.03%.
Turning to `COC(=O)Cc1c(-c2[nH]c3ccccc3c2CC(=O)OC)[nH]c2ccccc12`, the inhibition is 5.62%.
The figure for `COC(=O)[C@@H](NC(=O)NCc1cccc(OC)c1)C(C)C` is -0.62%.
The figure for `O=C(CNC(=O)c1ccc(Br)o1)NCC1CCCO1` (configuration not stated) is -6.66%; for `Cc1ccc(C2=Nc3c(ccc4ccccc34)C(c3ccncc3)=NN2)cc1` it is 60.3% (active).
Turning to `N#Cc1c(-c2ccc(F)cc2)nc(-c2ccccc2)[nH]c1=O`, the inhibition is 5.66%.
The figure for `O=C(CSc1ncn[nH]1)Nc1nc(-c2cccc([N+](=O)[O-])c2)cs1` is -6.82%.
The figure for `CCCCN(C1CCS(=O)(=O)C1)S(=O)(=O)c1ccc(C(C)C)cc1` (configuration not stated) is 6.86%.
The figure for `CCn1c(Cc2ccc(OC)cc2)nnc1SCC(=O)Nc1ccc(N2CCOCC2)cc1` is -5.02%; for `O=C(CCn1nnc2ccccc2c1=O)N[C@@H](Cc1c[nH]c2ccccc12)C(=O)O` it is 0.19%.
`O=C(Nc1cccc(Cl)c1N1CCOCC1)c1ccc2c(c1)OCCO2`: the inhibition is 33.9%.
The figure for `CCN=C1S/C(=C\c2cc(Br)ccc2OCC(=O)OCC)C(=O)N1CC` is -7.54%; for `Cc1nn(Cc2ccccc2Cl)c(C)c1NC(=O)Cn1nc([N+](=O)[O-])c(Cl)c1C` it is -0.32%.
The figure for `CN(c1ccc(OCC(=O)NC2=NCCS2)cc1)S(=O)(=O)c1ccc(F)cc1` is -9.32%; for `Cc1ccc(C)c(-n2cc(CN3CCN(C(=O)c4ncn[nH]4)CC3)c(-c3ccccc3)n2)c1` it is 2.98%.
The figure for `Fc1cccc(Cl)c1CSc1ccc(-c2ccco2)nn1` is 41.7% (active).
With `CCN1CCN(C(C(=O)NC2CCCC2)c2cc3c(cc2[N+](=O)[O-])OCO3)CC1` (configuration not stated), the inhibition is -0.97%.
The figure for `O=C(Nc1ccccc1Cc1ccccc1)c1ccc2c(c1)SC1=NS(=O)(=O)CCN12` is -8.36%.
Take `Nc1c(N(CCCO)C(=O)C2CCCC2)c(=O)[nH]c(=O)n1Cc1ccccc1`: the inhibition was 2.96%.
The figure for `O=S1(=O)CCC(NC(=S)SCc2ccccc2Br)C1` (configuration not stated) is -4.75%; for `Cc1nc2ccccc2c(C)c1C(=O)c1ccc(F)cc1` it is -2.83%; for `O=C(NCCCO)/C(=C\C=C\c1ccccc1)NC(=O)c1ccccc1Cl` it is -7.32%.
With `CC1(C)C/C(=N/Nc2ccc([N+](=O)[O-])cc2[N+](=O)[O-])C(C)(C)O1`, the inhibition was 0.43%.
The figure for `O=C1/C(=C/c2cccs2)CCc2ccccc21` is 15.7%; for `O=C(COC(=O)/C(=C/c1cccs1)c1cccs1)NCc1ccccc1Cl` it is 56% (active); for `CN1C(C)(C)CC(NC(=O)CCC(=O)NC2CC(C)(C)N(C)C(C)(C)C2)CC1(C)C` it is -1.23%.
For the compound `CC(C(=O)NCCc1ccc(S(N)(=O)=O)cc1)N1C(=O)CC(C)(C)Sc2ccccc21` (configuration not stated), the inhibition was 1.71%.
The figure for `COC(=O)Cc1ccc(NC(=S)NCc2ccccc2)cc1` is 8.5%; for `CCOc1cc(/C=C2\SC(N3CCCCC3)=NC2=O)ccc1O` it is -6.5%; for `C#CCOCCOCCOCCNc1nc(N2CCN(C(=O)CCCCCCCCCCNC(=O)[C@H]([C@@H](C)CC)n3cc(CCCCN=C(N)N)nn3)CC2)nc(N2CCN(C(=O)CCCCCCCCCCNC(=O)[C@H](CO)n3cc(CCCSC)nn3)CC2)n1` it is 41.9% (active).
Take `Nc1c(Cl)cc(S(N)(=O)=O)cc1S(N)(=O)=O`: the inhibition was 3.68%.
As for `Cc1cccc(C(=O)N2CCN(S(=O)(=O)N3CCCCC3)CC2)c1`, the inhibition is 0.43%.
In the case of `N#Cc1ccc(Oc2cc(C(F)(F)F)nc(-c3ccccn3)n2)cc1` it was -10.2%; in that of `CCC(C)c1ccc(NC(=S)NCc2ccccn2)cc1` (configuration not stated), 2.58%.
In the case of `CC(C)c1ccc2c(c1)c(SC(C)(C)C)c(CC(C)(C)C(=O)O)n2Cc1ccc(Cl)cc1` it was 56.2% (active); in that of `Fc1ccccc1CNC(=S)Nc1ccc(Cl)cc1`, 23.2%.
In the case of `Cc1cc(C)nc(SCc2ccccc2C#N)n1` it was 4.39%.
For the compound `Nc1nc(SCC(=O)NCCN2CCOCC2)nc2sc3c(c12)CCC3`, the inhibition is -9.91%.
On to `OC(CNCc1ccc(Cl)c(Cl)c1)c1ccccc1` (configuration not stated), for which the inhibition is 40%.
Regarding `Cc1ccc(Oc2cc(NC(=O)CCCn3nc(C)c([N+](=O)[O-])c3C)cc([N+](=O)[O-])c2)cc1`, the inhibition was 62% (active).
The figure for `CCOCCCn1c(SCC(=O)Nc2cc(OC)ccc2OC)nc2ccccc2c1=O` is 4.76%; for `O=C(COC(=O)c1cc2c(s1)CCCC2)NCc1ccccc1Cl` it is 40.4% (active).
As to `O=C(c1ccco1)N1CCN(CC(=O)N(C2CCCCC2)C2CCS(=O)(=O)C2)CC1` (configuration not stated), the inhibition was 0.94%.
In the case of `Cc1ccc(C(=O)Nc2c(C#N)c(C)c(C)n2Cc2ccccc2)cc1`, the inhibition is 15.5%.
The figure for `c1ccc(C2=Nc3cccc4cccc(c34)N2)cc1` is 56.3% (active); for `CC1(C)CC(=O)C=C(NCCCN2CCCC2=O)C1` it is 2.66%; for `CCCCn1c(N)c(N(CCC(C)C)C(=O)CC2OC(=O)c3ccccc32)c(=O)[nH]c1=O` (configuration not stated) it is -0.15%.
The figure for `Cc1cccc(C)c1N1CCN(S(=O)(=O)N2CCCCC2)CC1` is 54.5% (active).
The figure for `O=C(c1ccncc1)N1CCN(S(=O)(=O)c2cccc([N+](=O)[O-])c2)CC1` is -1.28%; for `CCn1nnc(NC(=O)c2cc(Cl)c(OC)c(Cl)c2)n1` it is -1.88%; for `Cc1ccc(C(=O)OC2=CC(=O)CC(C)(C)C2)cc1` it is -11.7%.
With `CC1(C)Cc2cccc(OCC(=O)Nc3nccs3)c2O1`, the inhibition was -9.2%.
The figure for `O=C(Nc1cccn(Cc2ccccc2Cl)c1=O)NC1CCCCC1` is -3.28%; for `COc1cccc(NC(=O)NCc2ccc(F)cc2)c1` it is 46.2% (active); for `O=C(CSc1ncnc2c1oc1ccccc12)NC1CCCC1` it is -1.46%.
In the case of `NC(=O)Cn1cc(/C=N\NS(=O)(=O)c2ccccc2)c2ccccc21` it was 3.11%; in that of `CSc1ccccc1C(=O)NCc1ccccc1`, 5.57%; in that of `CC12c3ccccc3C(c3ccccc31)C1C(=O)N(Cc3cccnc3)C(=O)C12` (configuration not stated), -4.51%.
The figure for `O=C(CSc1nc(-c2ccccc2)cs1)Nc1cccc([N+](=O)[O-])c1` is 41.4% (active); for `COc1ccc(/C=C2/SC(=O)N(CCCCCC(=O)Nc3ccccc3C(=O)O)C2=S)cc1` it is 55.6% (active); for `Cc1ccc(CCC(=O)Nc2ncc(Cc3cc(Cl)ccc3Cl)s2)o1` it is 0.02%.
As for `COc1ccc(C)cc1S(=O)(=O)N(CC(=O)Nc1cccc([N+](=O)[O-])c1)c1ccc(C)cc1`, the inhibition was 88.8% (active).
The figure for `C=CCN1C=C2C(=O)C(C)(OC(=O)CCc3ccccc3)C(=O)C=C2C=C1c1ccc(C#N)cc1` (configuration not stated) is -3.06%; for `Cn1c(SCC(=O)N/N=C/c2ccc(O)c(O)c2)nc2ccccc21` it is -12.3%; for `Cc1cccc(C2c3[nH]c4ccccc4c3CCN2C(=O)c2cc(-c3cccn3C)n[nH]2)n1` (configuration not stated) it is 62.3% (active).
In the case of `O=C(O)c1ccc(S(=O)(=O)N2CCOCC2)o1` it was 0.56%; in that of `CC(Oc1ccc(F)cc1)C(=O)Nc1cc(S(=O)(=O)N2CCOCC2)ccc1N1CCN(C)CC1` (configuration not stated), -5.35%; in that of `O=C(OCc1cc(Cl)ccc1OC(F)F)c1cccnc1`, -2.74%.
In the case of `CC(C)(C)c1ccc(OC2=CS(=O)(=O)c3ccccc32)cc1` it was 46.1% (active); in that of `O=C(CC1C(=O)NCCN1CC(c1ccccc1)c1ccccc1)NCC1CCOCC1` (configuration not stated), 5.98%; in that of `Cc1c([N+](=O)[O-])c(N)nn1C`, -3.74%.
